Screens (PubChem)
Shown are actives, neighbours in structure and some others; about 2.6% of the full set was active somewhere.
Granule exo inh – LAMP-1 surface exposure blockers, TALL-104 cells – cell-based, flow cytometry, MLPCN library, primary screen; inhibition, % at 10 µM; TALL-104 LAMP-1 surface exposure; cells stimulated with thapsigargin and PMA; AID 651702, 2012; 360,000 compounds, 0.66% hits;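 active = inhibition above about 55%, limit read from the data; inconclusive = no clear call, values can overlap the other calls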
Platelet DG rel – inhibitors of platelet dense granule secretion, primary screen, cell-based, MLPCN, human platelets; human platelet-rich plasma, SFLLRN dense granule ATP release, luminescence; 300,000 compounds, 0.22% hits; inhibition, %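 (compounds screened at 7.5 µM in platelet-rich plasma)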; AID 1663, 2009;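 active = mean replicate score, as percent of positive control, at or above 50; inconclusive = mean below 50 but at least one replicate at or above 50; inactive = mean and every replicate below 50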
Rce1 inhib – yeast Rce1p protease inhibitors, primary screen, biochemical, fluorescence, cell-free homogeneous; 290,000 compounds, 0.27% hits; calls only; CAAX prenyl protease 2 (Saccharomyces cerevisiae (strain ATCC 204508 / S288c)), Q03530; yeast membranes, quenched prenylated peptide cleavage fluorescence;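 active = fall in fluorescence gain of 50% or more versus controls, with final raw signal at or below 3038400; inconclusive = same 50% fall but final raw signal above 3038400; inactive = fall in fluorescence gain under 50%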;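 also: plate controls were neutral control wells for no effect and wells lacking membranes for full effect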
ABHD5-PLIN5 inh – ABHD5-PLIN5 interaction inhibitors, primary screen, cell lysate, split luciferase complementation, luminescence | 360,000 compounds, 0.78% hits | Split G. princeps luciferase complementation, 4 h | inhibition, % at 4 µM;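 active = inhibition above the mean inhibition across every tested compound plus 3 SD, cut at about 22% in these data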;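 also: 0% = DMSO only wells and the 100% control is not disclosed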
Target sequence (Q00G26 whole entry, looked up): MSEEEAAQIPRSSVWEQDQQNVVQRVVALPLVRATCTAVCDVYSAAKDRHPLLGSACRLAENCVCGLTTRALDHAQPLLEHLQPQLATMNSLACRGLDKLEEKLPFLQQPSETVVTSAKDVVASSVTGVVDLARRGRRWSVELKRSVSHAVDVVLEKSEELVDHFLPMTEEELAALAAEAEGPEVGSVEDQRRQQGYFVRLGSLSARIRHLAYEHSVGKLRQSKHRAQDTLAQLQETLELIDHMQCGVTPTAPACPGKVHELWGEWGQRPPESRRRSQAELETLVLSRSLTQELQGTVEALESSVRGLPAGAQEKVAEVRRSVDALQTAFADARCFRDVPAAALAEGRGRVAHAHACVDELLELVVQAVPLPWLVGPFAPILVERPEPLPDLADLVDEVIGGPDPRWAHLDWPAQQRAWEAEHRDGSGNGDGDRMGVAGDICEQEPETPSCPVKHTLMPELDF
Target sequence (Q8WTS1 whole entry, looked up): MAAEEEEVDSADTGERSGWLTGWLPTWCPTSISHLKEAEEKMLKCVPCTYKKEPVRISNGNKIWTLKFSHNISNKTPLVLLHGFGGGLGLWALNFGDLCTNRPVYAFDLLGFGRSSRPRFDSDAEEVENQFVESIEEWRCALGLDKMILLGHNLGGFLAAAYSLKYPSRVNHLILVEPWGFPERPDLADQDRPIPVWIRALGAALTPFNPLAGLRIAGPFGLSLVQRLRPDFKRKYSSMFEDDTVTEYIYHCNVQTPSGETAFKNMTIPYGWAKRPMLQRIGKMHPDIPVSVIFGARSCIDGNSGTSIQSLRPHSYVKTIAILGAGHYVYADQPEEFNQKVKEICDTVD
PfM18AAP inh – PfM18AAP inhibitors, malaria aminopeptidase, primary screen, biochemical, QFRET, recombinant enzyme | inhibition, % at 7.35 µM | 290,000 compounds, 1.2% hits | H-Glu-NHMec fluorogenic cleavage | M18 aspartyl aminopeptidase (Plasmodium falciparum 3D7);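 active = inhibition above the campaign mean inhibition over all tested compounds plus 3 SD, cut at about 28% in these data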;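 also: 0% = plate median of test compound wells and 100% = 2 mM ZnCl2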
* = called active by the depositor; i = inactive; ? = inconclusive; . = not tested or not shown; + = active, no number.

SMILES	Granule exo inh	Platelet DG rel	Rce1 inhib	ABHD5-PLIN5 inh	PfM18AAP inh
CCOC(=O)c1c(C)oc2c1cc(O)c1ccccc12	45	12	i	10	-5
COc1ccccc1Cc1c(-c2ccco2)nc2ccc(Br)cn12	52	.	.	42*	.
COc1cc(CNCCO)cc(Cl)c1OCc1ccccc1Cl	14	1	i	9	-1
COc1cc2c(cc1OC)CN(C(=O)CSc1nc3[nH]ncc3c(=O)n1-c1ccccc1)CC2	.	-4	i	.	31*
CCOC(=O)C1=C(Cc2ccc(F)cc2)C(=O)c2ccccc2C1=O	100*	17	i	47*	-24
COC(=O)c1ccccc1NC(=O)CSc1n[nH]c(C)n1	0	7	i	3	30*
NC(=O)CSc1nc2scc(-c3ccco3)c2c(=O)n1-c1ccccc1	1	5	i	49*	-6
CCOc1ccc(N(CC(=O)NCc2ccc(F)cc2)C(=O)c2snc(C(N)=O)c2N)cc1	-2	1	i	-2	-6
N#C/C(=C\c1ccc(N2CCCCC2)o1)C(N)=O	-1	8	i	7	15
O=[N+]([O-])c1ccc(/C=N/NC(=S)Nc2ccc(Cl)cc2Cl)s1	94*	-2	.	-5	17
O=C(O)c1cc(S(=O)(=O)N(Cc2ccccc2)c2ccccc2Cl)ccc1Cl	0	1	i	1	3
COc1ccc(N2C(=O)CC(SCc3ccc(Cl)cc3)C2=O)cc1 (configuration not stated)	-5	-2	i	1	-15
CCNc1nc(SCC(N)=O)nc2sc3c(c12)CCN(C)C3	3	0	i	-8	29*
CCN(CC)CCNC(=O)c1cc2c(=O)n(C)c3ccccc3c2s1	22	0	+	8	4
O=C(NCc1ccco1)c1cccnc1-c1nc2ccccc2s1	1	1	i	-4	31*
CCCCCCOc1ccc(/C(C)=N/NC2=NCCN2)cc1	59*	-2	i	9	1
Cc1cc(C)c(/C=N/NC(=O)c2nnn(-c3nonc3N)c2CN2CCC(C)CC2)c(C)c1	82*	1	i	5	-1
CC(C)CC(=O)NC(=S)Nc1cccc(NC(=O)c2ccccc2Cl)c1	0	-5	i	7	-8
CC(C)(C)OC(=O)N1CCCN(C(=O)Nc2ccc(OC(F)(F)F)cc2)CC1	18	-4	i	-4	-3
Cc1nc2ccccn2c1C(=O)N/N=C/c1ccccc1[N+](=O)[O-]	3	-25	i	4	-2
Nn1c(SCc2ccccc2F)nnc1-c1cccnc1	-2	-7	i	4	5
Cc1ccc(NC(=O)C2CCN(S(=O)(=O)c3c(C)noc3/C=C/c3ccco3)CC2)nc1	4	8	i	1	-9
COc1ccc(NC(=O)/C(Cl)=C(/Cl)S(=O)(=O)Cc2ccc(C)cc2)cn1	97*	12	i	64*	-23
CN(C)CCNc1ncnc2ccccc12	2	-2	i	3	5
O=C(O)/C=C/c1ccc(OCc2cccc(F)c2)cc1	0	9	i	2	6
SMILES	Granule exo inh	Platelet DG rel	Rce1 inhib	ABHD5-PLIN5 inh	PfM18AAP inh
CCC(=O)c1ccccc1OCCN1CCN(CC)CC1	-1	3	i	1	31*
Nc1nonc1OCCc1ccccc1	3	-23	i	-6	-1
Cc1[nH]c(=S)[nH]c(=O)c1Cc1ccccc1	-2	-2	.	9	31*
COC(=O)C(C#N)c1nc2ccccc2nc1N1CCN(Cc2ccc3c(c2)OCO3)CC1 (configuration not stated)	.	56*	i	.	.
CCOc1ccc(NC(=O)OCCN2CCN(CCc3ccccc3)C(C)C2)cc1 (configuration not stated)	-1	.	.	2	.
CC(C(=O)O/N=C(\N)c1ccccn1)c1ccc([N+](=O)[O-])cc1 (configuration not stated)	1	10	i	4	5
COCc1cc(CN2CCCC2)c(O)c2ncccc12	-3	-8	i	5	23
Cc1ccc(C(=O)CC(SCC(=O)O)c2ccc([N+](=O)[O-])cc2)cc1 (configuration not stated)	0	-9	i	11	20
Cc1ccc(S(=O)(=O)Nc2nc3ccccc3nc2NCc2ccco2)cc1	-4	-6	i	25*	27
CCOc1cc(NCCN2CCOCC2)c([N+](=O)[O-])cc1OCC	22	-3	i	3	1
Cc1cccc(NC(=O)CCCNC(=O)c2ccc(Cl)cc2)n1	-3	54*	i	1	-7
C/C(Cl)=C\Cn1c(N2CCCC2)nc2c1c(=O)n(C)c(=O)n2C	-4	-2	i	3	1
Cc1ccc2nc(N(CCCN(C)C)C(=O)c3sc4ccccc4c3Cl)sc2c1	8	-23	i	14	4
CN(CC#CC1(O)c2ccccc2-c2ccccc21)Cc1ccccc1	-8	12	i	1	-2
Cn1c(=O)n(Cc2ccccc2Cl)c2ccccc21	-6	4	i	-7	-2
COc1ccccc1C(=O)Nc1ccc(NC(=O)c2ccco2)cn1	10	-5	i	-2	6
Cc1cccc(NS(=O)(=O)c2c(C)n[nH]c2C)c1	0	-2	i	2	-7
CCn1c(SCC(=O)N/N=C/C=C/c2ccco2)nc2ccccc21	-3	1	i	21	4
Cc1ccccc1Oc1nc2ccccn2c(=O)c1/C=C(\C#N)C(=O)Nc1c(C)n(C)n(-c2ccccc2)c1=O	0	12	i	1	5
COc1cc(C(=S)N2CCOCC2)cc(OC)c1OC(=O)c1ccc(F)cc1	-1	-4	i	-8	29*
O=C(CN1C(=O)CSc2ccccc21)NC1CCCC1	-3	-1	i	-2	-7
Cc1ccc(/C=C/C(O)=C2/C(=O)N(C)C3(C)CC2c2ccccc2O3)cc1 (configuration not stated)	1	4	i	22*	2
O=C1NC(Cc2ccc(O)cc2)c2nc3ccc(F)cc3c(=O)n2-c2cc(Cl)ccc21 (configuration not stated)	-4	.	.	2	.
O=C(c1ccco1)N1CCN(C(=O)c2cc3c(s2)-c2ccccc2OC3)CC1	0	-1	i	5	3
S=C(NC1CCCCC1)NC1CC2C=CC1C2 (configuration not stated)	-8	17	i	0	-5
C#CCOCCOCCOCCNc1nc(N2CCN(C(=O)[C@H](CCC(=O)O)n3cc([C@@H](N)CCCCN)nn3)CC2)nc(N2CCN(C(=O)[C@H](CCCCN)n3cc([C@@H](N)CC(N)=O)nn3)CC2)n1	59*	.	.	7	.
Cc1cc(O)c(C=O)c2c1C(=O)Oc1c(CO)c(O)c3c(c1O2)C(O)OC3=O (configuration not stated)	-2	.	.	73*	14
